Experimental data from PubChem BioAssay (NCATS).
Results filed as inconclusive are left out. Active and inactive are the calls of the source. Unless noted, calls come from the whole dose curve; as a rule, active = well fitted curve in the direction sought with a large enough effect; inconclusive = small, poorly fitted or top-dose-only effect, or another doubt; inactive = no such curve, though single readings can be large; an effect the other way counts as inactive or inconclusive.

How the values were obtained:
[1] = qHTS assay for small molecule disruptors of the mitochondrial membrane potential - 5 hr assay (AID 651755; calls by dose curve; note: % is set by controls: 0 for no effect and ±100 for the full control effect; nearly all actives have a fitted effect of over 40% in size)
How it was run: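 Seed HepG2 overnight, add compound, incubate 5 hr at 37C and 5% CO2, stain 30 min with Mito-MPS, then measure monomer (490/535 nm) and aggregate (540/590 nm) fluorescence.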

[2] = target: Tumor necrosis factor (Homo sapiens) (UniProt P01375); test: qHTS assay to identify small molecules that stimulate Tumor Necrosis Factor-alpha (TNF-alpha) secretion (AID 651757; active = well fitted curve in the direction sought with a large enough effect in the signal ratio; the % refers to the signal ratio; note: 0% is about no effect)
Sequence of Tumor necrosis factor (Homo sapiens) (P01375 whole entry, looked up): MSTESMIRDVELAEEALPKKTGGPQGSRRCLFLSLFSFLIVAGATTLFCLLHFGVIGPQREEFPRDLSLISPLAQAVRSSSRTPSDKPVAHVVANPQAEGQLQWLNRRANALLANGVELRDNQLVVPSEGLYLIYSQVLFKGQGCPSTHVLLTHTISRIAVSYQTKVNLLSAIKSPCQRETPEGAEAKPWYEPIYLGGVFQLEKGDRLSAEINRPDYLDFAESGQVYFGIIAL
How it was run: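 Human monocytic THP-1 cells are plated, treated with compound and held at 37 C for 17 hrs. Labeled anti-TNF-alpha antibody mixture is then added; after 3 hr at room temperature, TR-FRET signal reports secreted TNF-alpha.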

[3] = qHTS assay for environmental chemicals that activate the Aryl hydrocarbon Receptor (AhR) signaling pathway (AID 651777); details: 1A2-DRE human hepatoma cells, luciferase, 24 h; activation: hits give high values; note: % of control where 0% means no effect; nearly all actives have a fitted effect of over 15% in size
How it was run: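 Quantitative HTS in stably transfected human liver-derived cells whose luciferase gene sits downstream of the CYP1A2 promoter and dioxin response element. After 24 hr exposure at 37 C, One-Glo luminescence was measured.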

[4] = target: Peroxisome proliferator-activated receptor alpha (Homo sapiens) (UniProt Q07869); test: qHTS assay for small molecule agonists of the peroxisome proliferator-activated receptor alpha (PPARalpha) signaling pathway (AID 651778); details: PathHunter PPARalpha complementation, chemiluminescence, 6 h; hits give high values; note: % of control where 0% means no effect
Sequence of Peroxisome proliferator-activated receptor alpha (Homo sapiens) (Q07869 whole entry, looked up): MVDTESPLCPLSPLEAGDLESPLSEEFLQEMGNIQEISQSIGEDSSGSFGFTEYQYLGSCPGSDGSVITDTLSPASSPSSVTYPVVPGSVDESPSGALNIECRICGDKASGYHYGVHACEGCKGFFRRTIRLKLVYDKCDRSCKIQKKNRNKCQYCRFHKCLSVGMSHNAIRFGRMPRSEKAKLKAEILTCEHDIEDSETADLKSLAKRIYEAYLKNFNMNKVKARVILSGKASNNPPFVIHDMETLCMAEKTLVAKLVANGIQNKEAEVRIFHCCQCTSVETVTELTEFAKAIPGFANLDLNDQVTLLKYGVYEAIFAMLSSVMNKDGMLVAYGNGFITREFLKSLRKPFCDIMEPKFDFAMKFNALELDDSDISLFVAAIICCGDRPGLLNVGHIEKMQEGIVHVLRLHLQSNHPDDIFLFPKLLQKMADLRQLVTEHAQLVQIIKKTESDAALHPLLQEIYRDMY
How it was run: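 Cells plated at 2,000/well and held overnight at 37 C, 5% CO2, then compound added by pin tool for 6 hr; after PathHunter detection reagent and 60 min at room temperature, chemiluminescence from enzyme complementation was read.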

[5] = target: Nuclear receptor ROR-gamma (Homo sapiens) (UniProt P51449); test: qHTS assay for small molecule antagonists of the retinoid-related orphan receptor gamma (ROR-gamma) signaling pathway (AID 651802);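 note: CHO cells with doxycycline-induced ROR-gamma expression; series mostly up to about 92 µM; % is set by controls: 0 for no effect and ±100 for the full control effect; nearly all actives have a fitted effect of over 60% in size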
Sequence of Nuclear receptor ROR-gamma (Homo sapiens) (P51449 whole entry, looked up): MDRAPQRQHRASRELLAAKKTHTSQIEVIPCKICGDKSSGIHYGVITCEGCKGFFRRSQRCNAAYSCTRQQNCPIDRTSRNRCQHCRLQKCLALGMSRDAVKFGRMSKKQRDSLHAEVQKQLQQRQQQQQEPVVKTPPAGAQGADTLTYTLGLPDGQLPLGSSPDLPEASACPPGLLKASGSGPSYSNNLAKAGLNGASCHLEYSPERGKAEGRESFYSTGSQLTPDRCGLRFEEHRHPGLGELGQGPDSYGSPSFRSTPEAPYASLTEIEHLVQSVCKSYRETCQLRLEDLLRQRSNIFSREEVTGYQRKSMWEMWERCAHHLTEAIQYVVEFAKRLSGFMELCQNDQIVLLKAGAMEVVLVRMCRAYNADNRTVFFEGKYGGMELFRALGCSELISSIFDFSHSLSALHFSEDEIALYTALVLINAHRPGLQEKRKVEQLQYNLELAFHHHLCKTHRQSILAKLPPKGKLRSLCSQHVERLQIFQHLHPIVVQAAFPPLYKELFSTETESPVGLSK
How it was run: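 Steps: cells dispensed; compound or DMSO transferred by pin tool; doxycycline added to induce the ROR response element-driven luciferase; plates held 16hr at 37C; ONE-Glo added and luminescence measured.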

[6] = qHTS assay for small molecule agonists of the antioxidant response element (ARE) signaling pathway measured by Nrf2-dependant transcriptional activity (AID 720636; active = well fitted curve in the direction sought with a large enough effect in the repeat runs; an effect the other way counts as inactive or inconclusive; note: % of control where 0% means no effect)
How it was run: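 Quantitative HTS format in HepG2 cells stably expressing an ARE-luciferase reporter; 16 hr compound treatment at 37 C, luciferase signal detected with ONE-Glo.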

[7] = qHTS assay for small molecule antagonists of the retinoid-related orphan receptor gamma (ROR-gamma) signaling pathway - cell viability counter screen (AID 720652; active = well fitted curve in the direction sought with a large enough effect in the repeat runs; an effect the other way counts as inactive or inconclusive;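 note: CHO reporter cells with doxycycline-induced ROR-gamma expression; series mostly up to about 92 µM; compound exposure lasted 16 hr before ATP read; % is set by controls: 0 for no effect and ±100 for the full control effect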)
How it was run: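 Steps: seed CHO cells bearing TET-inducible ROR and ROR response element-luciferase; rest 5 hr at 37 C; add compound, then doxycycline; incubate 16 hr; add CellTiter-Glo and read luminescence as ATP-based viability.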

[8] = qHTS assay for small molecule agonists of the antioxidant response element (ARE) signaling pathway measured by Nrf2-dependant transcriptional activity - cell viability counter screen (AID 720653; active = well fitted curve in the direction sought with a large enough effect in the repeat runs; an effect the other way counts as inactive or inconclusive; note: % is set by controls: 0 for no effect and ±100 for the full control effect); details: ARE-bla HepG2 viability, CellTiter-Glo ATP luminescence, 16 h; hits give low values
How it was run: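 ARE-bla HepG2 cells (2,000/well) rested 5 hrs at 37C/5% CO2, then exposed to compounds in DMSO for 16 hrs. Viability was read in the same wells as intracellular ATP by luminescence, 30 min at room temperature after reagent addition.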

[9] = qHTS assay for cell viability of the p53RE-bla HCT-116 cell line (AID 743292); note: % is set by controls: 0 for no effect and ±100 for the full control effect; nearly all actives have a fitted effect of over 55% in size
How it was run: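 Viability of compound-treated p53RE-bla HCT-116 cells is taken from ATP-dependent luciferase luminescence. Treatment lasts 16 h at 37 C after a 5 h settling period; detection follows 30 min at room temperature.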

[10] = target: Nuclear receptor subfamily 1 group I member 3 (Homo sapiens) (UniProt Q14994); test: Primary qHTS for antagonist of constitutive androstane receptor (CAR) against the NCATS DSHEA and TCM libraries (AID 1794836); note: series mostly up to about 40 µM
Sequence of Nuclear receptor subfamily 1 group I member 3 (Homo sapiens) (Q14994 whole entry, looked up): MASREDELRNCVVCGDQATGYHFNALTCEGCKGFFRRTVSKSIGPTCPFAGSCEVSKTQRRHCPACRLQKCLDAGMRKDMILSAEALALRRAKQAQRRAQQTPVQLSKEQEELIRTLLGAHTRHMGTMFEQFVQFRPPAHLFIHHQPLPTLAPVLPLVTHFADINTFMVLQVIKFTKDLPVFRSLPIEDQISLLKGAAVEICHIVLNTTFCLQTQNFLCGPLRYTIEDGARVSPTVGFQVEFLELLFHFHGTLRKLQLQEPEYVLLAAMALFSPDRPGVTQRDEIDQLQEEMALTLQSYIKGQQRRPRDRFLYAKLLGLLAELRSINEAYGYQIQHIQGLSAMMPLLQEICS
How it was run: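 HepG2 cells stably carrying hCAR and a CYP2B6 luciferase reporter (2,500 cells/well) attached for 5 h, then received compounds with 48 uM CITCO for 24 h at 37C. ONE-Glo luminescence read antagonism; CellTiter-Fluor (405/540 nm) gave viability.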

[11] = Viability counterscreen for antagonist of constitutive androstane receptor (CAR) against the NCATS DSHEA and TCM libraries (AID 1794837);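 note: compound exposure lasted 24 h before viability reading; 0% is about no effect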
How it was run: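 Cell viability, CellTiter-Fluor, Ex/Em 405/540 nm, 1 h at 37C. HepG2-CYP2B6-hCAR, 2,500 cells/well; cpds + CITCO 48 uM final (antagonist mode), 24 h, 37C/5% CO2.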

[12] = HepG2 viability counterscreen (readout 2: ATP content) against the NCATS DSHEA and TCM libraries (AID 1794840);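 note: HepG2 cells exposed to substances for about 24 h; 0% is about no effect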
How it was run: (§1)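 1,000 HepG2 cells/well, 4 h attach; compounds ~24 h, 37C/5% CO2. Readout 1: GF-AFC 25 uM final, 30 min, fluorescence 380/510 nm. Readout 2: CellTiter-Glo, 30 min RT, luminescence.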

[13] = HepG2 viability counterscreen (readout 1: protease activity) against the NCATS DSHEA and TCM libraries (AID 1794841);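 note: cells exposed to compounds for about 24 h before the protease read; 0% is about no effect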
How it was run: as §1

[14] = target: Cytochrome P450 3A4 (Homo sapiens) (UniProt P08684); test: qHTS for inhibitors of CYP3A4 against the NCATS DSHEA and TCM libraries (AID 1919971);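 note: % is set by controls: 0 for no effect and ±100 for the full control effect; inhibition lowers luminescence from luciferin made by CYP3A4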
Sequence of Cytochrome P450 3A4 (Homo sapiens) (P08684 whole entry, looked up, canonical isoform): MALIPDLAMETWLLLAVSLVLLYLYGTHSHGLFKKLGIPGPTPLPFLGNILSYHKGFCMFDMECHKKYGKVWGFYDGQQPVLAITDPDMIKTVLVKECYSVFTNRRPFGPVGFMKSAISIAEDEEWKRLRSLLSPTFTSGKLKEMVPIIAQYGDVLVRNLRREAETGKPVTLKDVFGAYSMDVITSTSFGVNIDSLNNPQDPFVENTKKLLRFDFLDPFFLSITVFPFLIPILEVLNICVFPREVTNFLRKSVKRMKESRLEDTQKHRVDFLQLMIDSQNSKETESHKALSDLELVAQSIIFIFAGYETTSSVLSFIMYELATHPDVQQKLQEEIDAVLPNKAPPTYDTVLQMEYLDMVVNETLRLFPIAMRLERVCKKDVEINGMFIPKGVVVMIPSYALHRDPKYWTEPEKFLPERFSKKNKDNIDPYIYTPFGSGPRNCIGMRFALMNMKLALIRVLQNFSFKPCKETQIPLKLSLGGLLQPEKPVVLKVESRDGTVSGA
How it was run: (§2)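 Concentration-response screening with isoform-matched pro-luciferin substrates. The CYP reaction was initiated by NADPH regenerating solution and ran 30-45 min in darkness at room temperature.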

[15] = target: Cytochrome P450 2D6 (Homo sapiens) (UniProt P10635); test: qHTS for inhibitors of CYP2D6 against the NCATS DSHEA and TCM libraries (AID 1919972); note: % is set by controls: 0 for no effect and ±100 for the full control effect
Sequence of Cytochrome P450 2D6 (Homo sapiens) (P10635 whole entry, looked up): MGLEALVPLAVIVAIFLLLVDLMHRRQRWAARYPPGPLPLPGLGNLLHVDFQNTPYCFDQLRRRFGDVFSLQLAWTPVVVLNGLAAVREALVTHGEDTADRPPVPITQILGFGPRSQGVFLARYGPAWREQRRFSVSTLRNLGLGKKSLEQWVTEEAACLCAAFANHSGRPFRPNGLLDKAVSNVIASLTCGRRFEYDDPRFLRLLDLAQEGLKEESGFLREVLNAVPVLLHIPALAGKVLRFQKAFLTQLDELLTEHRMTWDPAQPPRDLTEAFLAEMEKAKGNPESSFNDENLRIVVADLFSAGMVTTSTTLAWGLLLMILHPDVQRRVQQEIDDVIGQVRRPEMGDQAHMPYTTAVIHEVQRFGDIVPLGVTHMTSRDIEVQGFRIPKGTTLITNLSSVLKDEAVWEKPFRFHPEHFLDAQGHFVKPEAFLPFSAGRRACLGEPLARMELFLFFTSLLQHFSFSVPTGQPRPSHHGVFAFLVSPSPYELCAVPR
How it was run: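 CYP2D6 enzyme with pro-luciferin substrate in manufacturer buffer (typically 100 mM KPO4), preincubated 15 min RT with substances (most at 19.5 nM upward); NADPH regeneration system (1x) started 30–45 min RT reaction; P450-Glo luminescence read after 30 min; quinidine as intraplate control.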

[16] = target: Cytochrome P450 2C9 (Homo sapiens) (UniProt P11712); test: qHTS for inhibitors of CYP2C9 against the NCATS DSHEA and TCM libraries (AID 1919973);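 note: luminogenic pro-luciferin CYP2C9 substrate turned into luciferin with NADPH regeneration; series mostly up to about 34 µM; % is set by controls: 0 for no effect and ±100 for the full control effect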
Sequence of Cytochrome P450 2C9 (Homo sapiens) (P11712 whole entry, looked up): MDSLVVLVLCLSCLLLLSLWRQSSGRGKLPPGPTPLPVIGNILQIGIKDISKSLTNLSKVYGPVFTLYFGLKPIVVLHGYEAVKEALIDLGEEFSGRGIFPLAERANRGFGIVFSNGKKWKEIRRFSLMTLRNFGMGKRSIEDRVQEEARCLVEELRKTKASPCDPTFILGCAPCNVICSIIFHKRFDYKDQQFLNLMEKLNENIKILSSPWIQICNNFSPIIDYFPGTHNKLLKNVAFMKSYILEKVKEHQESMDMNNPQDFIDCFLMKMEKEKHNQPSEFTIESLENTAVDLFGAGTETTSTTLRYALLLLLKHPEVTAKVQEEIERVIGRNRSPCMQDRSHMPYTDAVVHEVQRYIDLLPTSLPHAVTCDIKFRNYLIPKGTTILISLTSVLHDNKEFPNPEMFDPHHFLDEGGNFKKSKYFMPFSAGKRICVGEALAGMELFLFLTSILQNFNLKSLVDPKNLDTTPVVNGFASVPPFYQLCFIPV
How it was run: as §2

[17] = target: Cytochrome P450 2C19 (Homo sapiens) (UniProt P33261); test: qHTS for inhibitors of CYP2C19 against the NCATS DSHEA and TCM libraries (AID 1919974);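 note: luminescence from luciferin released by CYP2C19 oxidation of a pro-luciferin substrate; potency is the fitted concentration of half-maximal effect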
Sequence of Cytochrome P450 2C19 (Homo sapiens) (P33261 whole entry, looked up): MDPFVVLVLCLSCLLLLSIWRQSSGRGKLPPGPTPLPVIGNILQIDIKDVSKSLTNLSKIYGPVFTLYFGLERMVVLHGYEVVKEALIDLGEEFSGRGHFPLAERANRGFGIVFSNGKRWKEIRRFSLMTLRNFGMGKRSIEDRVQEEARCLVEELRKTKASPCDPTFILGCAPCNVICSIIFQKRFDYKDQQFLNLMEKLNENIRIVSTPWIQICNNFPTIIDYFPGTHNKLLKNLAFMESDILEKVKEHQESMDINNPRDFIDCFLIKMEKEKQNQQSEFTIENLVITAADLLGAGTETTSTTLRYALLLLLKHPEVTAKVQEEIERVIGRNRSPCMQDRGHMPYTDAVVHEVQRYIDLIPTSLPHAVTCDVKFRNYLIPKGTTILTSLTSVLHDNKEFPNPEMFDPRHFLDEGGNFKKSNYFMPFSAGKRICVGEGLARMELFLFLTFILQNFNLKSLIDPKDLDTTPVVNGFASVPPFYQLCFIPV
How it was run: as §2

[18] = KB-3-1 P-gp reporter qHTS against the NCATS DSHEA and TCM libraries (AID 1919975); note: 0% is about no effect
How it was run: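 CellTiter-Glo luminescence viability readout; KB-3-1 parental cells, 500/well, attached ~4 h, then compound for ~72 h, 37C, 5% CO2. Bortezomib intraplate control.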

[19] = KB-8-5-11 P-gp reporter qHTS against the NCATS DSHEA and TCM libraries (AID 1919977); note: 0% is about no effect
How it was run: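 CellTiter-Glo luminescence after ~72 h exposure at 37C gave viability of KB-8-5-11 cells, the P-gp-overexpressing subline. Substances were titrated; colchicine was omitted from assay medium.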

[20] = qHTS Counterscreen for compound interference against the NCATS DSHEA and TCM libraries (AID 1919978); details: firefly luciferase detection reagent interference, luminescence;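 note: compounds preincubated with 1 µM D-luciferin or buffer before detection reagent; % of control where 0% means no effect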
How it was run: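 Luminescence counterscreen for detection-kit interference: compounds at 19.5 nM–39.8 uM final, 15 min RT with 1 uM D-luciferin or buffer only; detection reagent added, 30 min RT, then read.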

[21] = Dual reporter qHTS for agonist of Pregnane X Receptor (hPXR) against the NCATS DSHEA and TCM libraries: Fluorescence readout (AID 1920058); note: 0% is about no effect
How it was run: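 Cells were plated at 2000 per well and allowed to attach for 5 h. Test substances were pinned in and incubated roughly 24 h. CellTiter-Fluor was then added and fluorescence measured after 1 h.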

[22] = target: Nuclear receptor subfamily 1 group I member 2 (Homo sapiens) (UniProt O75469); test: Dual reporter qHTS for agonist of Pregnane X Receptor (hPXR) against the NCATS DSHEA and TCM libraries: Luminescence readout (AID 1920059); note: 0% is about no effect
Sequence of Nuclear receptor subfamily 1 group I member 2 (Homo sapiens) (O75469 whole entry, looked up): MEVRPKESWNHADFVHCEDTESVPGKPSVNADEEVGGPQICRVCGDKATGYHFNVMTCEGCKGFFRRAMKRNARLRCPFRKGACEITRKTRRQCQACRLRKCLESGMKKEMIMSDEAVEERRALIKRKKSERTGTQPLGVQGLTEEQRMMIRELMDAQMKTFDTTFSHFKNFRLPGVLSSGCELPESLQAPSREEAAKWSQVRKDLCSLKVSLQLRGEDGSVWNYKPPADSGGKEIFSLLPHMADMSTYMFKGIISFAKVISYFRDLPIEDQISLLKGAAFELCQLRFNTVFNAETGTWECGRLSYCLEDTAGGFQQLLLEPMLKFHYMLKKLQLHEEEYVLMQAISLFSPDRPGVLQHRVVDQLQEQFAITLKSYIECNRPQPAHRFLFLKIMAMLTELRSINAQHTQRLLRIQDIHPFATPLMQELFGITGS
How it was run: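 hPXR-LucHepG2 cells in phenol red-free DMEM with 5% charcoal-stripped FBS, 2000 cells/well, attached 5 h, then exposed 24 h at 37C to compounds; rifampicin as positive agonist control (2.8 nM–92 uM). Luciferase luminescence read.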

[23] = target: Nuclear receptor subfamily 1 group I member 2 (Homo sapiens) (UniProt O75469); test: Dual reporter qHTS for antagonist of Pregnane X Receptor (hPXR) against the NCATS DSHEA and TCM libraries: Luminescence Readout (AID 1920060);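 note: HepG2 cells carrying hPXR luciferase reporter stimulated with rifampicin at 2 µM; 0% is about no effect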
How it was run: (§3)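 HepG2 hPXR-Luc, 2000 cells/well, charcoal-stripped FBS medium; 5 h attach; RIF 2 uM final; 24 h 37C/5% CO2; CellTiter-Fluor 1 h, fluor 405/540; ONE-Glo 30 min RT, lum.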

[24] = Dual reporter qHTS for antagonist of Pregnane X Receptor (hPXR) against the NCATS DSHEA and TCM libraries: Fluorescence Readout (AID 1920061); note: 0% is about no effect
How it was run: as §3

[25] = target: Nuclear receptor subfamily 1 group I member 2 (Rattus norvegicus) (UniProt Q9R1A7); test: qHTS assay for small molecule activators of the rat pregnane X receptor (rPXR) signaling pathway (AID 651751; call rule not given here; note: 0% is about no effect); details: rPXR reporter cells, luciferase (One-Glo), 24 h
Sequence of Nuclear receptor subfamily 1 group I member 2 (Rattus norvegicus) (Q9R1A7 whole entry, looked up): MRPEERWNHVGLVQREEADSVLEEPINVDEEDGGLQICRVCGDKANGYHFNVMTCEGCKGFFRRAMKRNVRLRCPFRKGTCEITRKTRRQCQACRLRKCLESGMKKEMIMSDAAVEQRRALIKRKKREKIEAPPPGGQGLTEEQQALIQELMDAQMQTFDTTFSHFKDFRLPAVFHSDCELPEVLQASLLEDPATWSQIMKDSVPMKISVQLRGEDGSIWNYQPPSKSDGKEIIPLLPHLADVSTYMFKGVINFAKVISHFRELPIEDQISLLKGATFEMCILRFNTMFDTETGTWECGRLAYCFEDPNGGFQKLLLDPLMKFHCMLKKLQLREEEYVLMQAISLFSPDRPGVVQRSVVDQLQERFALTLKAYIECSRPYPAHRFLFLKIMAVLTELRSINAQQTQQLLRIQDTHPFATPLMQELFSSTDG

COC1=CC(=O)OC(CCc2ccccc2)C1 (stereo not given)
active: Potency [17] 14.1 µM
inactive: Potency [1] | outcome [2] | activation [3] 1.87% | max response [4] -9.22% | Potency [5] | outcome [6] | Potency [7] | max response [8] -8.18% | Potency [9] | Potency [10] | outcome [11] | outcome [12] | outcome [13] | Potency [14] | Potency [15] | Potency [16] | outcome [18] | Potency [19] | max response [20] 2.83% | outcome [21] | Potency [22] | outcome [23] | outcome [24] | max response [25] 3.74%
